# Several values for one entry are separate records, joined by “and”; a condition that tells them apart may be missing. Equal entries are not always repeated. Records with an inconclusive call do not appear. Activity calls are given as the source filed them. Calls follow the shape of the dose curve; as a rule, active = well fitted cell-killing curve with a large enough effect in the repeat runs; inconclusive = weak or mixed curves, or effect the other way; inactive = flat fitted curve, though single readings scatter.
# Experiment: cAMP Responsive Elements (CRE) small molecule agonists, cell-based qHTS assay: qHTS cell viability counter screen (AID 2060914);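 also: viability read after 3 h of compound exposure; nearly all actives have a fitted effect of over 50% in size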
# Conditions: CRE-bla HEK293T viability, CellTiter-Glo luminescence, 5 h; series mostly up to 92.4 µM; activity change, negative = cytotoxicity: at the top concentration
# Description: National Center for Advancing Translational Sciences [NCATS]
# Division of Preclinical Innovation [DPI]
# U.S. Environmental Protection Agency [EPA]
# National Institutes of Environmental Health Sciences [NIEHS]
# National Toxicology Program [NTP]
# U.S. Food and Drug Administration [FDA]
# CREB (cyclic-AMP Responsive Element Binding Protein) is a cellular transcription factor. It binds to certain DNA sequences called cAMP Responsive Elements (CRE) and regulates the transcription of the genes. […] This cell line can be used to find agonists/antagonists of the cyclic AMP signaling pathway. The activation of the report gene under culture conditions can be detected by fluorescence intensity. This cell line has been used to screen the Tox21 10K compound library to identify agonists that induce oxidative stress. The cytotoxicity of the Tox21 compound library against the CRE-bla cell line was tested in parallel by measuring the cell viability using CellTiter-Glo assay (Promega, Madison, WI) in the same wells.
# Tox21 Assay Protocol Summary:
# CRE-bla Hek 293T cells were suspended in assay medium (DMEM containing 10% dialyzed FBS, 0.1 mM NEAA, 1 mM sodium pyruvate and 25 mM HEPES) and dispensed at 2,000 cells/5 uL /well into 1536-well black wall/clear bottom plates using a Multidrop Combi (ThermoFisher Scientific, Waltham, MA) dispenser. After the assay plates were incubated at 37 C/5% CO2 for 18 hrs, 23 nL of compounds dissolved in DMSO, positive controls or DMSO only was transferred to the assay plate by a pintool workstation (Kalypsys, San Diego, CA). After the plates were incubated at 37 C/5% CO2 for 3 hrs, 1 uL of LiveBLAzer B/G FRET substrate (Invitrogen, Carlsbad, CA) was added to each well using Bioraptr Flying Reagent Dispenser (FRD, Aurora Discovery, San Diego, CA). The plates were incubated at room temperature for 2 h, then fluorescence intensities were measured using an Envision plate reader (PerkinElmer, Shelton, CT) at Excitation 405nm, Emission 460nm and 530nm. The % activity was determined from the ratio of 460nm/530nm. For cell viability readout that measures cytotoxicity, 4 uL /well of CellTiter-Glo reagent was added into the assay plates using Bioraptr FRD. After 30 min incubation at room temperature, the luminescence intensity in the assay plates was measured using a ViewLux (PerkinElmer, Shelton, CT) plate reader.
# % is scaled to controls: 0 for no effect and ±100 for the full control effect; potency is read from the fitted curve at half-maximal effect.
Compound,Potency,"activity change, negative = cytotoxicity"
OCCOCCOCCOCCO,inactive,–
CC(C)CC(C)O (stereo not given),inactive,–
O=C(CS(=O)Cc1ccco1)NC/C=C\COc1cc(CN2CCCCC2)ccn1 (stereo not given),–,-1.58% [at 42.5 µM] (inactive)
Cc1cc(Cc2cc(C)cc(C(C)(C)C)c2O)c(O)c(C(C)(C)C)c1,34.6 µM (active) and 54.5 µM (active),–
CS(C)=O,–,-14.9% (inactive)
CC(CCc1ccccc1)NCC(O)c1ccc(O)c(C(N)=O)c1 (stereo not given),–,16.3% (inactive)
O=C1CC[C@@H](C(=O)O)N1,–,20.6% [at 42.5 µM] (inactive)
CCCCCCCCCCCCCC,–,-1.98% (inactive)
O=C(O)CCc1nc(-c2ccccc2)c(-c2ccccc2)o1,–,-8.4% [at 42.5 µM] (inactive)
C=CC(=O)OCCOC1C2CCC1C1CC=CC12 (stereo not given),–,-3.05% [at 18.9 µM] (inactive)
COc1ccc(N)c(OC)c1,inactive,–
C=COCC1CCC(CO)CC1 (stereo not given),–,-0.545% (inactive)
CC(C)=CCC[C@@](C)(O)[C@H]1CC=C(C)CC1,–,11.6% [at 42.5 µM] (inactive)
CC(CCO)CCc1ccccc1 (stereo not given),–,12.8% (inactive)
CCCc1ncc(C(=O)O)s1,–,-4.29% [at 42.5 µM] (inactive)
CC1CCCC1,–,13.7% (inactive)
Cc1cccc(N(C)C)c1,–,0.0317% (inactive)
CCCn1cnc2c1c(=O)n(CCCCC(C)=O)c(=O)n2C,–,1.72% [at 42.5 µM] (inactive)
COC(=O)[C@H](Cc1ccccc1)NC(=O)[C@@H](N)CC(=O)O,inactive,–
CC1CCC(C(C)C)C(O)C1 (stereo not given),inactive,–

Compound,Potency,"activity change, negative = cytotoxicity"
CCCCC(CC)COP(=O)(O)O (stereo not given),–,14.3% (inactive)
O=C(c1ccccc1)c1ccc(O)c(O)c1O,inactive,–
CC(C)CC(C)(O)C#CC(C)(O)CC(C)C (stereo not given),inactive,–
O=C(O)CCc1nc2ccccc2[nH]1,–,-8.11% [at 42.5 µM] (inactive)
N/C(=N\N=C\c1ccc(Cl)cc1)N/N=C/c1ccc(Cl)cc1,–,6.65% [at 42.5 µM] (inactive)
C=C1CC/C=C(\C)CC[C@@H]2[C@@H]1CC2(C)C,–,0.359% (inactive)
Cc1cc(C)c(O)c(C(C)(C)C)c1,–,0.976% (inactive)
O=C(N[C@@H](c1ccccc1)[C@@H]1CCCCN1)c1cccc(C(F)(F)F)c1Cl,–,0.319% (inactive)
CCN(CC)C(=O)c1cc(S(=O)(=O)Cc2ccccc2)c(N2CCC(c3ccccc3)CC2)cc1N(CC)CCN(C)C,–,-21% [at 42.5 µM] (inactive)
Cc1c(C(=O)NN2CCCCC2)nn(-c2ccc(Cl)cc2Cl)c1-c1ccc(Cl)cc1,–,22.9% [at 42.5 µM] (inactive)
CCCCCCCC/C=C\CCCCCCCC(=O)OC(CO)CO,–,8.09% (inactive)
CCCCCOC(=O)COc1cc(N2C(=O)C3=C(CCCC3)C2=O)c(F)cc1Cl,–,7.26% (inactive)
C=CC(C)(O)CC/C=C(\C)CC (stereo not given),–,-1.75% (inactive)
C=C1C[C@]23C[C@@]1(O)CC[C@H]2[C@@]12C=C[C@H](O)[C@@](C)(C(=O)O1)[C@H]2[C@@H]3C(=O)O,inactive,–
O=C1NC(=O)C2CC=CCC12 (stereo not given),–,-6.32% (inactive)
CCCCCCOC(=O)c1ccccc1,–,1.47% (inactive)
CC(C)OC(=O)C(C(=O)OC(C)C)=C1SC=CS1,–,-6.31% [at 42.5 µM] (inactive)
Nc1ccc(Cl)c([N+](=O)[O-])c1,–,-16.5% (inactive)
CCCCCCCCCCCCCCCCOP(=O)([O-])OCC[N+](C)(C)C,–,-14% [at 42.5 µM] (inactive)
CC(C)C(C)(C)C(C)(C)C(C)(C)S,–,-2.64% (inactive)
